Where “and” joins values, the source holds several entries; their conditions need not be identical. Identical values can stand only once.
target: T1, Tyrosine-protein kinase ITK/TSK (Homo sapiens) (UniProt Q08881); details: at 1 µM
T1 sequence (whole entry): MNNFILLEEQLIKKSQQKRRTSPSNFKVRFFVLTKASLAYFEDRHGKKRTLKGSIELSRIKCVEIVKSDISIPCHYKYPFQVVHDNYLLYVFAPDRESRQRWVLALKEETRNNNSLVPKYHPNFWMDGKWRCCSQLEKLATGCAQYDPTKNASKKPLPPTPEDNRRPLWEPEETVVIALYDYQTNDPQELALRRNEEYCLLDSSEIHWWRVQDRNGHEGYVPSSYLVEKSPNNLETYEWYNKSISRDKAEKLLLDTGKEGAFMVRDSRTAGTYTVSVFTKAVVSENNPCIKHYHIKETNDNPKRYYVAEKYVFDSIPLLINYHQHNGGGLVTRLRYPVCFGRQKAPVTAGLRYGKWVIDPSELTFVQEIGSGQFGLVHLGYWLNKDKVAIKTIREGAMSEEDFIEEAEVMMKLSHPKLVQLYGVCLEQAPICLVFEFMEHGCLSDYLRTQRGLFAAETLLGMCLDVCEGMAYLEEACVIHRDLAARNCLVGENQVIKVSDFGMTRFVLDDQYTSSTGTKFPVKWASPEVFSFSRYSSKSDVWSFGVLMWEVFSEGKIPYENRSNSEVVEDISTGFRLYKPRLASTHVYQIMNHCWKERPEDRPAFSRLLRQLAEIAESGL
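Also: values are mean percent inhibition of ITK from the GSK PKIS screen.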

Row | SMILES | inhibition
1 | CN1CCN(Cc2ccc(-c3cc4ncnc(Nc5ccc(OCc6cccc(F)c6)c(Cl)c5)c4s3)o2)CC1 | 2.43% and 2.68%
2 | Cc1nnc(-c2cccc(-c3ccc(C(=O)NCC4CC4)cc3)c2)o1 | 2.05%
3 | CCn1c(-c2nonc2N)nc2cncc(C(=O)NCCNC)c21 | 0.3%
4 | COc1c(C(N)=O)cc(-c2ccc(Cl)cc2)cc1-c1ccc(S(N)(=O)=O)cc1 | 2.4%
5 | COc1cc(N2CCN(C(C)C)CC2)ccc1Nc1nc(Nc2cccc3ncccc23)c2cc[nH]c2n1 | 2.05%
6 | CS(=O)(=O)CCNCc1ccc(-c2ccc3ncnc(Nc4ccc(OCc5ccccc5)cc4)c3c2)o1 | 2.16%
7 | Cc1c2ccc(N(C)c3ccnc(Nc4cccc(S(N)(=O)=O)c4)n3)cc2nn1C | 2.14%
8 | N#Cc1cccc(Nc2ncc(-c3ccccc3)o2)c1 | 2.42%
9 | FC(F)(F)CNc1nccc(-c2cnn3ncccc23)n1 | 1%
10 | c1cnn2ncc(-c3ccnc(NCCCN4CCOCC4)n3)c2c1 | 0.08%
11 | Cc1cc(O)cc(C)c1/C=C/c1cncc(C(N)=O)c1 | 2.12%
12 | NC(=O)c1ccc2c(-c3ccnc(NCCCO)n3)c(-c3ccc(F)cc3)nn2c1 | 1.77%
13 | Fc1cccc(COc2ccc(Nc3ncncc3C#Cc3ccccc3)cc2Cl)c1 | 1.93%
14 | CCCNc1cccc(-n2ncc3c(N/N=C/c4ccncc4)ncnc32)c1 | 10.8%
15 | COc1cccc(Nc2nccc(-c3cnn4ncccc34)n2)c1 | 6.45%
16 | Cc1cc(O)cc(C)c1/C=C/c1cncc(C(=O)OC(C)(C)C)c1 | 2.71%

Row | SMILES | inhibition
17 | CS(=O)(=O)Nc1ccc(-c2ccc3c(NC(=O)C4CC4)n[nH]c3c2)cc1 | 4.27%
18 | COC(=O)Nc1nc2cc(Oc3ccc(NC(=O)Nc4ccccc4)cc3)ccc2[nH]1 | 1.86%
19 | CN1CCC(n2cnc(-c3ccc(F)cc3)c2-c2ccnc(NCCO)n2)CC1 | 2.24%
20 | CC1=C(C(=O)Nc2ccc3[nH]ncc3c2)C(c2ccc(F)cc2)N=C(c2ccc(C(F)(F)F)nc2)N1 (stereo unspecified) | 2.33%
21 | NS(=O)(=O)c1cccc(N/C=C2\C(=O)Nc3ccccc32)c1 | 3.54%
22 | O=C(O[C@H]1CN[C@H](C#Cc2cc3ncnc(Nc4ccc5c(ccn5Cc5cc(F)ccc5F)c4)c3s2)C1)N1CCOCC1 | 2.55%
23 | CC1(C)CC(n2cnc(-c3ccc(F)cc3)c2-c2ccnc(N)n2)CC(C)(C)N1 | 0.97%
24 | c1ccc(-c2n[nH]cc2-c2ccnc(-c3ccc(OCCn4ccnc4)cc3)c2)nc1 | 2.03%
25 | CCN1CCC(C(=O)Nc2n[nH]c3nnc(-c4cccc(F)c4F)cc23)CC1 | 0.88%
26 | CS(=O)(=O)CCNCc1ccoc1-c1ccc2ncnc(Nc3ccc(OCc4ccccc4)cc3)c2c1 | 1.03%
27 | COc1cc2c(cc1Nc1nc(Nc3cccc(F)c3C(N)=O)c3cc[nH]c3n1)N(C(=O)CN1CCN(C(C)C)CC1)CC2 | 4.16%
28 | O=C(Nc1n[nH]c2nnc(-c3cccnc3)cc12)C1CC1 | 2.49%
29 | COc1cccc(-n2ncc3c(N/N=C/c4ccc(C(=O)NCCN(C)C)cc4)ncnc32)c1 | 8.64%
30 | CN1CCC(C(=O)Nc2n[nH]c3nc(-c4ccc(O)cc4)c(Br)cc23)CC1 | -1.94% and 1.71%
31 | O=C(O[C@H]1CN[C@H](C#Cc2cc3ncnc(Nc4ccc5c(cnn5Cc5ccccc5)c4)c3s2)C1)N1CCOCC1 | -0.49%

Source: ChEMBL document CHEMBL1961873, “Compounds: GSK PKIS; Assays: Nanosyn kinase panel” (2012)
